This note sets out measurements from PubChem BioAssay (EPA / NIEHS).

SMILES strings stand for the structures. Where “and” joins values, the source holds several entries; their conditions need not be identical. Equal values may be shown once. The source holds several records for some structures; these can differ, active in one and inactive in another. Calls of active or inactive are those of the source. The calls were made as follows: active = hit-call score of the fitted dose curve at least 0.9, where 1 is the maximum; inactive = score below 0.9.

Read-out in the test: urokinase plasminogen activator (uPA), PLAU (gene 5328)
Nature of the test: BSK_BE3C_uPA: BioMAP Diversity Plus: BE3C Assay for urokinase plasminogen activator (uPA) Biomarker Activity (AID 2283038). Particulars: primary human bronchial epithelial cells; actives raise or lower the signal. Here is the method: BSK_BE3C is a cell-based, multiplexed-readout assay that uses bronchial epithelial cell, a human lung primary cell, with measurements taken at 24 hours after chemical dosing in a 96-well plate.BSK_BE3CA is an assay component measured in the BSK_BE3C assay. It measures uPA antibody related to regulation of gene expression using ELISA technology.Data from the assay component BSK_BE3CA was analyzed into 1 assay endpoint. This assay endpoint, BSK_BE3CA, was analyzed with bidirectional fitting relative to DMSO as the negative control and baseline of activity. Using a type of binding reporter, gain or loss-of-signal activity can be used to understand changes in the signaling as they relate to the gene PLAU. Furthermore, this assay endpoint can be referred to as a primary readout, because this assay has produced multiple assay endpoints where this one serves a signaling function. To generalize the intended target to other relatable targets, this assay endpoint is annotated to the protease intended target family, where the subfamily is serine protease.
The levels of cell surface (or secreted, indicated by the prefix "s") biomarker endpoints were measured by ELISA. Overt cytotoxicity to cells in confluent adherent cultures (all systems other than the BT system) was assessed by measuring total protein levels using sulforhodamine B (SRB) staining in parallel cultures at the time of biomarker measurements, indicated as SRB endpoints. For proliferation assays for adherent cell types, individual cell types are cultured at sub-confluence and relative cell numbers quantified by SRB staining at time points optimized for each system (48 h: 3C and CASM3C systems; 72 h: BT and HDF3CGF systems; 96 h: SAg system). SRB was performed by staining cells with 0.1% SRB after fixation with 10% TCA and reading wells at 560 nm.Viability and proliferation of PBMC (T cells) was quantified by Alamar Blue reduction for the SAg and BT systems. For PBMC viability (referred to as PBMC Cytotoxicity within the assay endpoint names), cells were plated (75,000/well in a 96-well plate) and then chemical samples added for 1 h before addition of activators, SEB and TSST-1 (20 ng/mL final concentration each). Cells were incubated for 90 h. Then, Alamar Blue (20 uL/well) (Invitrogen, Cat DAL1100) was added for 6 h, and the plates were read with a fluorescence microplate reader at 546/580 nm (excitation/emission). For PBMC proliferation, cells were plated and activated as above but incubated for only 16 h prior to addition of Alamar Blue. Plates were read after 6 h.
With `S=C([S-])NCCNC(=S)[S-].[Mn+2]`, the outcome was inactive.

Consider `O=C(O)C1(C(=O)Nc2ccc(Cl)cc2Cl)CC1`, for which the outcome was inactive.

Broadly, the AC50 is the concentration at which the activity in the assay is half-maximal. Turning to `CCOC(=O)C(C)Oc1ccc(Oc2nc3ccc(Cl)cc3o2)cc1` (stereo not given), the AC50 was 24.3 µM (active).

Regarding `CCNc1nc(N)nc(Cl)n1`, the AC50 was 10.9 µM (active).

As to `COc1c(Cl)ccc(Cl)c1C(=O)O`, the result was inactive.

As to `CCCCC(CC)COC(=O)c1ccccc1C(=O)O` (stereo not given), the AC50 is 29.9 µM (active).

Regarding `C#CCOC(=O)[C@@H](C)Oc1ccc(Oc2ncc(Cl)cc2F)cc1`, the result was inactive.

Turning to `COC(=O)c1cccc(C)c1S(=O)(=O)NC(=O)Nc1nc(OCC(F)(F)F)nc(N(C)C)n1`, the result was inactive.

For the compound `CCN(Cc1c(F)cccc1Cl)c1c([N+](=O)[O-])cc(C(F)(F)F)cc1[N+](=O)[O-]`, the outcome was inactive.

As to `OB(O)O`, the outcome was inactive.

On to `S=C(S)NCCNC(=S)S.[Mn+2].[S-]C([S-])=NCCN=C([S-])[S-].[Zn+2]`, for which the outcome was inactive; the AC50 was 209 nM (active) and 1.08 µM (active) and 2.73 µM (active).

As for `CC1(C)C(C=C(Cl)Cl)C1C(=O)OCc1cccc(Oc2ccccc2)c1` (stereo not given), the result was inactive.

With `CCCN(CCC)C(=O)SCC`, the outcome was inactive.

For the compound `Cc1nn(C)c(Oc2ccccc2)c1C=NOCc1ccc(C(=O)OC(C)(C)C)cc1`, the outcome was inactive.

Regarding `CCCCCCC(C)OC(=O)COc1nc(F)c(Cl)c(N)c1Cl` (stereo not given), the result was inactive.

As to `C[C@]12C[C@H](O)[C@H]3[C@@H](CCC4=CC(=O)CC[C@@]43C)[C@@H]1CC[C@@H]2C(=O)CO`, the outcome was inactive.

As for `N[C@@H](Cc1cc(I)c(Oc2ccc(O)c(I)c2)c(I)c1)C(=O)O`, the result was inactive.

`CCOC(=O)c1ccc(O)cc1`: the outcome was inactive.

Regarding `C[C@]12CC[C@@H]3c4ccc(O)cc4C[C@@H](CCCCCCCCCS(=O)CCCC(F)(F)C(F)(F)F)[C@H]3[C@@H]1CC[C@@H]2O` (stereo not given in full), the result was inactive.

In the case of `O=C(c1ccc(O)cc1O)c1ccc(O)cc1O`, the result was inactive.

For `N#CSCSc1nc2ccccc2s1`, the AC50 is 6.61 µM (active) and 12.1 µM (active).

For `CCCOC(=O)c1ccc(C(=O)OCCC)nc1`, the result was inactive.

As for `CCCCC(CC)CN1C(=O)C2C3C=CC(C3)C2C1=O` (stereo not given), the result was inactive.

For the compound `CC(C)(C)[C@@H](O)[C@@H](Cc1ccc(Cl)cc1)n1cncn1`, the result was inactive.

`CC(C)(c1ccc(O)cc1)c1ccc(O)cc1`: the result was inactive.

As to `CC(=O)[C@H]1CC[C@H]2[C@@H]3CCC4=CC(=O)CC[C@]4(C)[C@H]3CC[C@]12C`, the outcome was inactive.

On to `CCCCOCCOCCOCc1cc2c(cc1CCC)OCO2`, for which the outcome was inactive.

Regarding `O=C(c1ccccc1)C1CCCCC1`, the result was inactive.

Consider `CCOC(=O)COc1cc(-n2ncc(C(F)(F)F)c(C)c2=O)c(F)cc1Cl`, for which the result was inactive.

With `C#C[C@]1(O)CC[C@H]2[C@@H]3CCC4=CC(=O)CC[C@@H]4[C@H]3CC[C@@]21CC`, the result was inactive.

Turning to `CCOC(=O)[C@H](C)Oc1ccc(Oc2nc3ccc(Cl)cc3o2)cc1`, the result was inactive.

For `COc1nc(C)nc(NC(=O)NS(=O)(=O)c2ccccc2OCCCl)n1`, the outcome was inactive.

`COC(=O)c1ccccc1S(=O)(=O)NC(=O)Nc1nc(OC(F)F)cc(OC(F)F)n1`: the result was inactive.

Consider `CCC(C)OC(=O)N1CCCCC1CCO` (stereo not given), for which the outcome was inactive.

Take `c1ccc2[nH]c(-c3cscn3)nc2c1`: the result was inactive.

In the case of `COC(=O)c1ccccc1C(=O)O`, the result was inactive.

For `COCCO`, the result was inactive.

For `Oc1ccc(C(c2ccc(O)cc2)C(Cl)(Cl)Cl)cc1`, the AC50 is 36.6 µM (active).

With `CCCOC(=O)NCCCN(C)C`, the outcome was inactive.
